Records with an inconclusive call do not appear. Entries that show only a call come without a potency. The source made the active and inactive calls. Calls come from the whole dose curve; as a rule, active = well fitted inhibition curve with a large enough effect; inconclusive = small, poorly fitted or top-dose-only effect; inactive = no such curve, though single readings can be large or run the other way.

The experiment can be described thus: qHTS assay for measurement of the activity of small molecule inhibitors on Zika virus induced Caspase-3 activity in human iPSC derived neural progenitor cells (hNPCs) (AID 1224857). Note: nearly all actives have a fitted effect of over 65% in size. As to conditions: hNPCs ZIKV-induced caspase-3/7, Caspase-Glo luminescence, 6 h; series mostly up to 45.7 µM; activity change, negative = inhibition: at the top concentration. The text has this: National Center for Advancing Translational Sciences [NCATS]
Johns Hopkins University School of Medicine
Increase in the Caspase-3 activity indicates an activation of apoptosis cell death pathway caused by Zika virus infection in certain types of neuronal cells including human neural progenitor cells (hNPCs), astrocytes, and astrocytoma cell line (SNB-19). This cell-based caspase-3 activity assay measures the increased caspase-3 activity in the human iPSC derived neural progenitor cells (hNPCs) after a 6-hour Zika virus infection with a luminescence readout. A decrease in the luminescence signal in this assay by small molecule treatment indicates an inhibitory effect of that small molecule on the Zika virus induced caspase-3 activity that may correlate with its effect on reduction of Zika virus caused cell death.
The medium for hNPCs consists of DMEM/F12, N2 supplement (ThermoFisher, Cat.# 17502048), NEAA (ThermoFisher, Cat. # 11140050), 2 ug/ml heparin, 2 uM cyclopamine, and B27 (ThermoFisher, Cat. # 17504044). A Caspase-Glo 3/7 assay kit (catalog number G8092; Promega, Madison, WI) was used to detect caspase-3 activity induced by Zika virus infection in human cells. The reagent mixture was reconstituted as described in the protocol from the manufacturer. Polystyrene tissue culture treated and PDL coated white plates were obtained from Greiner Bio-One (Monroe, NC). Cells were seeded in 384- or 1536-well assay plates and cultured at 37 C with 5% CO2 for 16 to 20 hours. The typical cell seeding density in the 1536-well plate assay is 350 cells/well in 3 ul medium for hNPCs in tissue culture treated plates. Compounds were added to cells and incubated for one hour before addition of ZIKV solution to cells (2 FFU/cell). After incubation at 37 C with 5% CO2 for 6 hours, the reagent mixture of Caspase-Glo 3/7 assay kit was added to each well, followed by incubation at room temperature for 30 minutes. The luminescence intensity of the assay plates was measured using a ViewLux plate reader (PerkinElmer). Data were normalized by using the cell-containing wells without ZIKV as a negative control (0% induction of caspase 3/7 activity) and wells containing ZIKV infected cells (Caspase-3 activity induced) as a positive control (100% induction of caspase 3 activity). The percentage inhibitions of the increased Caspase-3 activity by small molecule inhibitors were then calculated.
In general terms: In qHTS, concentration-response curves come from the screen itself.
For the molecule `C[C@H]1O[C@@H](O[C@H]2[C@@H](O)C[C@H](O[C@H]3[C@@H](O)C[C@H](O[C@H]4CC[C@@]5(C)[C@H](CC[C@@H]6[C@@H]5CC[C@]5(C)[C@@H](C7=CC(=O)OC7)CC[C@]65O)C4)O[C@@H]3C)O[C@@H]2C)C[C@H](O)[C@@H]1O`, the “activity change, negative = inhibition” value is 4.93% (inactive).
Still for that read-out and setting: under `CO[C@]12CC[C@@]3(C[C@@H]1[C@](C)(O)C(C)(C)C)[C@@H]1Cc4ccc(O)c5c4[C@@]3(CCN1CC1CC1)[C@H]2O5` stands -5.22% [at 92.8 µM] (inactive); under `FC(F)(F)c1cccc(C2=CCN(CCc3ccc4ccccc4c3)CC2)c1`, -12.7% (inactive).
Still for that read-out and setting: under `CCN(C(C)=O)c1cccc(-c2ccnc3c(C#N)cnn23)c1` stands -3.39% (inactive).
For `Oc1cc(Cl)ccc1Oc1ccc(Cl)cc1Cl`, the Potency result is “inactive”.
Consider `C[C@@H]1O[C@@H](O[C@H]2C[C@@H](O)[C@]3(CO)[C@H]4[C@H](O)C[C@]5(C)[C@@H](C6=CC(=O)OC6)CC[C@]5(O)[C@@H]4CC[C@]3(O)C2)[C@H](O)[C@H](O)[C@H]1O`, for which the Potency entry is “inactive”.
As for `O=c1oc2ccccc2c(O)c1C(CC(O)c1ccc(-c2ccc(Br)cc2)cc1)c1ccccc1` (stereo not given), the “activity change, negative = inhibition” value is -15.1% (inactive).
In the case of `COc1ccc(Cc2nccc3cc(OC)c(OC)cc23)cc1OC`, the Potency result is “inactive”.
Same read-out and setting: in the case of `Clc1ccc(COC(Cn2ccnc2)c2ccc(Cl)cc2Cl)cc1` (stereo not given) it was “inactive”.
On to `C=C1CC[C@@]2(O)[C@H]3Cc4ccc(O)c5c4[C@@]2(CCN3CC2CC2)[C@H]1O5`, for which the “activity change, negative = inhibition” value is -1.6% (inactive).
Same read-out and setting: in the case of `NP(N)(=O)NC(=O)c1ccc(F)cc1` it was 5.16% (inactive).
Take `CN1C[C@H](CNC(=O)OCc2ccccc2)C[C@@H]2c3cccc4c3c(cn4C)C[C@H]21`: the Potency result is “inactive”.
In the case of `CC(C)(N)Cc1ccc(Cl)cc1`, the “activity change, negative = inhibition” value is 14.1% (inactive).
Regarding `C#CCN(C)[C@H](C)Cc1ccccc1`, the Potency entry was “inactive”.
On the same count and under the same terms, under `Clc1ccc(CCC(Cn2ccnc2)Sc2c(Cl)cccc2Cl)cc1` (stereo not given) stands “inactive”.
`CCC(COC(=O)c1cc(OC)c(OC)c(OC)c1)(c1ccccc1)N(C)C` (stereo not given): the “activity change, negative = inhibition” value is -2.35% (inactive).
As to `NN=C(N)N`, the Potency result was “inactive”.
In the case of `CNC(=O)N1N=C(c2ccc(N)cc2)c2cc3c(cc2CC1C)OCO3` (stereo not given), the “activity change, negative = inhibition” value was 8.1% (inactive).
Turning to `O=c1[nH]c2ccccc2n1CCCN1CCC(n2c(=O)[nH]c3cc(Cl)ccc32)CC1`, the Potency entry is “inactive”.
Turning to `CC[N+]1(C)CCCC(OC(=O)C(O)(c2ccccc2)c2ccccc2)C1` (stereo not given), the “activity change, negative = inhibition” value is 2.28% (inactive).
In the case of `CNCC(O)c1ccc(O)cc1` (stereo not given), the Potency result was “inactive”.
For the molecule `CCC(C(N)=O)N1CCCC1=O` (stereo not given), the “activity change, negative = inhibition” value is -3.84% (inactive).
Still for that read-out and setting: in the case of `Cc1sc2c(c1C)C(c1ccc(Cl)cc1)=N[C@@H](CC(=O)OC(C)(C)C)c1nnc(C)n1-2` it was 31.5% (inactive).
On the same count and under the same terms, in the case of `Cc1ccc2c(c1)C1CN(C)CCC1N2` (stereo not given) it was 4.04% [at 20.5 µM] (inactive).
With `CC[N+](CC)(CC)CC`, the Potency entry is “inactive”.
Still for that read-out and setting: under `Fc1ccc(C(OCCN2CCN(CCCc3ccccc3)CC2)c2ccc(F)cc2)cc1` stands “inactive”.
Same read-out and setting: in the case of `O=P1(NCCCl)OCCCN1CCCl` (stereo not given) it was “inactive”.
As for `N#CC(C#N)=Cc1ccc(O)c(O)c1`, the Potency result was “inactive”.
With `CC(=O)Nc1cc([As](=O)(O)O)ccc1O`, the “activity change, negative = inhibition” value was -2% (inactive).
In the case of `Cn1c(CCCC(=O)O)nc2cc(N(CCCl)CCCl)ccc21`, the Potency result was “inactive”.
Take `Oc1cccc2cccnc12`: the “activity change, negative = inhibition” value is -4.97% (inactive).
With `CC1OC(C)OC(C)O1` (stereo not given), the “activity change, negative = inhibition” value is -16.6% (inactive).
Consider `CN1CCN(C(=O)O[C@H]2c3nccnc3C(=O)N2c2ccc(Cl)cn2)CC1`, for which the Potency result was “inactive”.
Same read-out and setting: in the case of `Cc1cccc(C)c1NC(=O)CN1CCCC1=O` it was “inactive”.
On the same count and under the same terms, in the case of `c1ccc2c(c1)OCC(C1=NCCN1)O2` (stereo not given) it was “inactive”; in that of `CCCN1CCC[C@@H]2Cc3[nH]ncc3C[C@H]21`, “inactive”; in that of `N[C@@H](Cc1ccc(N(CCCl)CCCl)cc1)C(=O)O`, “inactive”.
Still for that read-out and setting: in the case of `Cc1ccc(S(=O)(=O)N[C@@H](CCCCN)C(=O)CCl)cc1` it was “inactive”.
For `C[C@]12CCC(=O)C(O)=C1CC[C@@H]1[C@@H]2CC[C@]2(C)C(=O)CC[C@@H]12`, the “activity change, negative = inhibition” value is -0.529% (inactive).
The same measure, in the same setting: under `O=C1CC[C@@]2(O)[C@H]3Cc4ccc(O)c5c4[C@@]2(CCN3CC2CC2)[C@H]1O5` stands 11.7% (inactive).
